# Only some compounds are listed: those with a hit (about 0.82% of all), similar ones and a draw of the others.
# PrPC TRFRET: inhibitors of human cell surface prion protein PrPC; TR-FRET read-out; inhibition, % at 13.8 µM; 370,000 tested, 0.43% active; AID 720596; in the data active = inhibition above about 24%; also: 0% = median of the test wells and 100% = reference compound wells
# VHR inh abs: blocks human VHR1 dual specificity phosphatase; P51452; recombinant VHR phosphatase, pNPP absorbance; inhibition, % at 13.3 µM; 290,000 tested, 0.52% active; AID 1654; in the data active = inhibition above about 50%
# Target sequence (P51452 whole entry, looked up): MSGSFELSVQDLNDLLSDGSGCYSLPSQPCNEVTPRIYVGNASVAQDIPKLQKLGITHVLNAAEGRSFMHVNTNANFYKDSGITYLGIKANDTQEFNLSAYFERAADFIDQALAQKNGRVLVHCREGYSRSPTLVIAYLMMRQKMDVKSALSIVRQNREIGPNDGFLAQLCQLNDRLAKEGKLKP
# TcdB GH inh: TcdB glycohydrolase inhibition; P18177; TcdB glycohydrolase enzymatic assay, plate reader; inhibition, % at 9.99 µM; 350,000 tested, 0.24% active; AID 652162; in the data active = inhibition above about 10%
# * = called active by the depositor; . = not tested or not shown.
SMILES,PrPC TRFRET,VHR inh abs,TcdB GH inh
FC(F)(F)c1cc(CCN2CCNC[C@H]2Cc2cccc3ccccc23)cc(C(F)(F)F)c1,-7,.,11*
C[C@H](CO)N1C[C@H](C)[C@@H](CN(C)S(=O)(=O)c2cn(C)cn2)Oc2ccc(NC(=O)CCCN(C)C)cc2C1=O,.,.,0
Nn1c(SCC(=O)Nc2ccc3c(c2)OCO3)nnc1-c1ccccc1,2,-7,.
O=C(C[C@@H]1CC[C@H]2[C@@H](COC[C@@H](O)CN2C(=O)c2ccccn2)O1)NC1CCC1,.,.,10*
O=C(Nc1ccccc1)N1CC(=O)N2[C@@H](CO)[C@@H](c3ccc(C#CC4CCCC4)cc3)[C@@H]2C1,.,.,-1
C[C@@H]1CN([C@@H](C)CO)C(=O)CCCn2cc(nn2)CO[C@@H]1CN(C)S(=O)(=O)c1ccccc1,.,.,0
CCC(=O)N1CCN(c2ccc(NC(=O)c3cc4ccccc4o3)cc2Cl)CC1,32*,6,.
Nc1cc(N)nc(SCC(=O)Nc2ccc3c(c2)OCO3)n1,-5,53*,1
C[C@H]1CN([C@@H](C)CO)C(=O)Cc2cc(NC(=O)Nc3ccc(F)cc3)ccc2O[C@@H]1CN(C)Cc1ccc2c(c1)OCO2,.,.,-1
C[C@H](CO)N1C[C@H](C)[C@@H](CN(C)CC2CC2)OCCCC[C@H](C)Oc2ccc(NC(=O)CCC(F)(F)F)cc2C1=O,.,.,0
Cc1noc(C)c1S(=O)(=O)N(C)C[C@H]1Oc2ccc(NC(=O)Nc3ccc4c(c3)OCO4)cc2C(=O)N([C@@H](C)CO)C[C@H]1C,.,.,-1
CCCOc1ccc2oc(=O)c3c(c2c1)CCCN3C(=O)CN1CCN(C(=O)c2ccco2)CC1,.,13,.
COc1ccc(-n2c(Cn3c(=O)sc4ccccc43)nnc2SCC(=O)N2CCCCC2)cc1,-9,21,0
CCOc1ccc(-n2c(-c3ccccc3)c[n+]3c2CCCCC3)cc1,22,17,1
CCSc1nc(-c2cccs2)nc2ccccc12,6,0,2
N#Cc1ccccc1NC(=O)c1ccccc1OCC(=O)Nc1ccc2c(c1)oc1ccccc12,-3,.,2
COc1ccccc1NC(=O)N[C@@H]1CC[C@H](CCNS(=O)(=O)c2ccc(C)cc2)O[C@@H]1CO,.,.,0
O=C(C[C@H]1CC[C@@H](NC(=O)Cc2ccccn2)[C@H](CO)O1)NCCCN1CCOCC1,.,.,0
COc1ccc(NC(=O)C2CC(=O)N(c3ccccc3C)C2)c(OC)c1 (configuration not stated),8,58*,0
O=C(Cc1ccccn1)NCC[C@H]1CC[C@H](NC(=O)Nc2ccc(F)cc2)[C@H](CO)O1,.,.,-2
CCOc1cccc(/C=N/NC(=O)c2cccnc2)c1O,3,52*,-8
CC(C)COC(=O)n1ccc(C(=O)N2CCCCC2)n1,-8,51*,.
C[C@@H]1CCCCO[C@@H](CN(C)C(=O)Cc2ccccc2)[C@@H](C)CN([C@H](C)CO)C(=O)c2cc(NS(=O)(=O)c3ccccc3)ccc2O1,.,.,1
Cn1c(=O)cc(OCCCC(=O)Nc2ccccn2)c2ccccc21,-9,34,.
CCOC(=O)c1sc(NC(=O)Cc2c(F)cccc2Cl)nc1C,5,13,0
SMILES,PrPC TRFRET,VHR inh abs,TcdB GH inh
COc1ccc(NC(=O)N2C[C@H]3[C@@H](c4ccccc42)[C@@H](CO)N3C(=O)C2CCCCC2)cc1,.,.,0
O=C(C1CCOCC1)N1CC[C@@H]2[C@@H](CO)Nc3ccc(-c4ccc(F)cc4)cc3[C@@H]21,.,.,10*
Oc1ccc(/C=N/n2cc(-c3ccccc3)[nH]c2=S)cc1,-6,30,14*
CN(Cc1ccccc1)C(=O)c1cn(C)c2ccc(S(=O)(=O)N3CCCC3)cc2c1=O,-1,51*,0
COC(=O)c1sccc1NC(=O)Nc1cccc(C)c1,-2,50*,1
C[C@H](CO)N1C[C@H](C)[C@@H](CN(C)CC2CCCC2)Oc2cc(C#CCN(C)C)ccc2S1(=O)=O,.,.,-2
Cc1ccc(S(=O)(=O)N(C)C[C@H]2Oc3c(NC(=O)c4nc5ccccc5s4)cccc3C(=O)N([C@H](C)CO)C[C@@H]2C)cc1,.,.,-1
CCN(CC)CCNc1ccc(C)c2sc3ccc(O)cc3c(=O)c12,-10,.,29*
N#Cc1c(N)n[nH]c1CCCN,1,51*,0
O=C(Cc1ccccc1)N1CC2(C1)[C@@H](c1ccccc1)[C@H](CO)N2C(=O)Cc1ccccc1,.,.,-1
O=C(O)C[C@@H]1C[C@H]2c3cc(NC(=O)C4CCOCC4)ccc3O[C@H]2[C@@H](CO)O1,.,.,-2
Cc1cccc(CCNS(=O)(=O)c2ccc3c(c2)oc(=O)n3C)c1,8,42,.
O=C1C=CC2(C=C1)O[C@H](Cc1ccccc1)[C@@H](Cc1ccccc1)O2,89*,.,1
N#Cc1ccc(COC(=O)c2cccnc2Cl)cc1,4,59*,2
C[C@H]1CN([C@@H](C)CO)C(=O)Cc2cc(NC(=O)NC3CCCCC3)ccc2O[C@H]1CN(C)Cc1ccncc1,.,.,1
O=c1c2ccccc2nc2c3ccccc3c(NCc3ccccn3)nn12,1,57*,2
C#CCONC(=O)c1cc(OCC(F)(F)F)ccc1OCC(F)(F)F,-3,53*,.
COc1ccc2cc(C(=O)C3CCCN(Cc4cnc(N5CCOCC5)s4)C3)ccc2c1 (configuration not stated),-8,52*,2
CCC(=O)N1[C@H](C#N)[C@H](c2ccccc2-c2cccc(C)c2)[C@H]1CO,.,.,0
Nc1cc2nsnc2cc1Br,-18,52*,.
CC(C)(C)NC(=S)Nc1ccc(Nc2ccccc2)cc1,-1,53*,.
CC(=O)Nc1sc2c(c1-c1nc3ccccc3s1)CCN(C)C2,13,.,.
CN1CCN(C(=O)C[C@H]2CC[C@@H]3[C@H](COC[C@@H](O)CN3S(=O)(=O)c3cccc(Cl)c3)O2)CC1,.,.,0
Cc1noc(C)c1NC(=O)N(C)C[C@@H]1Oc2ccc(NC(=O)NC3CCCCC3)cc2CC(=O)N([C@H](C)CO)C[C@@H]1C,.,.,-2
CCNC(=O)C[C@H]1CC[C@H]2[C@H](COc3ccc(NC(=O)Nc4ccc(C)cc4)cc3C(=O)N2C)O1,.,.,-1
SMILES,PrPC TRFRET,VHR inh abs,TcdB GH inh
Cc1ccc(Nc2nnc(SCc3cc(=O)n4ccsc4n3)s2)c(C)c1,7,4,.
COc1ccc(NC(=O)Nc2ccc3c(c2)[C@@H]2C[C@H](CC(=O)N4CCN(C)CC4)O[C@@H](CO)[C@@H]2O3)cc1,.,.,1
COc1cccc(C(=O)N2CCC(n3nccc3NC(=O)C(OC)c3ccccc3)CC2)c1 (configuration not stated),-11,44,2
C[C@H](CO)N1C[C@H](C)[C@H](CN(C)S(C)(=O)=O)Oc2c(NC(=O)C3CC3)cccc2C1=O,.,.,1
CCC(=O)N1CCC2(CC1)CN(Cc1cc(F)ccc1F)[C@H](CO)c1[nH]c3cc(OC)ccc3c12,.,.,-1
C/C(=N/N=C(\C)c1ccccc1O)c1ccccc1O,-4,24,4
C[C@@H]1CN([C@H](C)CO)C(=O)CCCn2nncc2CO[C@@H]1CN(C)Cc1ccc2c(c1)OCO2,.,.,0
O=C(CSc1nc2ccccc2[nH]1)NC1CCCc2ccccc21 (configuration not stated),1,33,13*
CCC(=O)N1CC2(C1)CN(C(=O)Nc1ccccc1F)[C@H](CO)c1[nH]c3cc(OC)ccc3c12,.,.,2

# Screening results from PubChem BioAssay.
